Test results published in PubChem BioAssay (NCI).
This is part of a sample that, as a whole, favours compounds with a hit. Of some 79,000 tested, about 15% had one in any assay. The source made the active and inactive calls. No stated cut-off is given here; in the data, active means growth inhibition above about 70%; inactive means the rest.

Key:
[1] = NCI Yeast Anticancer Drug Screen. Data for the rad52 strain (AID 147);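 further: 0% = growth of vehicle-treated control cultures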; conditions: S. cerevisiae rad52 mutant growth inhibition, stronger effect = higher value
Summary of the method: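 Measured: yeast growth inhibition. System: strain with a defined DNA damage repair alteration. Reference: vehicle-treated control cultures.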

[2] = NCI Yeast Anticancer Drug Screen. Data for the wt1 strain (AID 149);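 further: 0% = growth of vehicle-treated wt1 cultures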; conditions: S. cerevisiae wt1 strain (SPY 50644) growth inhibition, stronger effect = higher value
Summary of the method: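 Growth inhibition read against vehicle controls after compound exposure of the wt1 yeast strain.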

[3] = NCI Yeast Anticancer Drug Screen. Data for the rad50EPP+ strain (AID 151);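 further: 0% = growth of vehicle-treated control cultures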; conditions: S. cerevisiae rad50 mutant strain, stronger effect = higher value
Summary of the method: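 One strain with a rad50 alteration (rad50EPP+) was compound-treated, its growth then compared to that of vehicle controls.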

[4] = NCI Yeast Anticancer Drug Screen. Data for the rad50 strain (AID 155);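 further: 0% = growth of vehicle-only cultures of the same strain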; conditions: S. cerevisiae rad50 strain growth inhibition, stronger effect = higher value
Summary of the method: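 Readout: growth inhibition relative to vehicle-treated cultures. Compound exposure was carried out in a genetically defined yeast strain deficient in DNA damage repair.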

[5] = NCI Yeast Anticancer Drug Screen. Data for the mec2-1 strain (AID 157); conditions: S. cerevisiae mec2-1 strain, stronger effect = higher value
Summary of the method: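 Test agents were screened against the mec2-1 yeast strain, with defined DNA repair or cell cycle alteration. Growth was scored as inhibition against vehicle-only controls.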

[6] = NCI Yeast Anticancer Drug Screen. Data for the rad14 strain (AID 159);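 further: 0% = growth of vehicle-treated control cultures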; conditions: S. cerevisiae rad14 strain growth inhibition, stronger effect = higher value
Summary of the method: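 Growth inhibition vs vehicle controls; genetically altered yeast strain (DNA damage repair defect) treated with test compounds.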

[7] = NCI Yeast Anticancer Drug Screen. Data for the sgs1 mgt1 strain (AID 161);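 further: 0% = growth of cultures given vehicle only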; conditions: S. cerevisiae sgs1 mgt1 strain, stronger effect = higher value
Summary of the method: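 Read-out: growth inhibition vs vehicle controls. Cells: mutant yeast strain deficient in DNA damage repair.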

[8] = NCI Yeast Anticancer Drug Screen. Data for the CLN2oe strain (AID 163);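 further: 0% = growth of vehicle-only control cultures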; conditions: S. cerevisiae CLN2oe strain, stronger effect = higher value
Summary of the method: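 Here, growth inhibition in a cell-cycle-altered yeast strain after compound exposure was quantified against vehicle control growth.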

[9] = NCI Yeast Anticancer Drug Screen. Data for the cln2 rad14 strain (AID 165);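 further: 0% = growth equal to vehicle treated cultures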; conditions: S. cerevisiae cln2 rad14 strain, stronger effect = higher value
Summary of the method: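 Growth of compound-exposed yeast (cln2 rad14 genotype) measured and expressed as inhibition relative to vehicle.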

[10] = NCI Yeast Anticancer Drug Screen. Data for the bub3 strain (AID 167); conditions: S. cerevisiae bub3 mutant strain, stronger effect = higher value
Summary of the method: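 Readout: yeast growth inhibition, expressed relative to vehicle-only wells. The test organism is a mutant strain from a panel with lesions in DNA repair or checkpoint genes.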

[11] = NCI Yeast Anticancer Drug Screen. Data for the wt2 strain (AID 169);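 further: 0% = growth of vehicle-treated yeast cultures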; conditions: S. cerevisiae wt2 strain growth inhibition, stronger effect = higher value
Summary of the method: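 Genetically defined yeast strains from a DNA-repair/cell-cycle panel were used. Compound-exposed yeast growth was measured, and the inhibition was calculated relative to vehicle treatment.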

[12] = NCI Yeast Anticancer Drug Screen. Data for the mlh1 strain (AID 171);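 further: 0% = growth of vehicle-treated control cultures of the same strain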; conditions: S. cerevisiae mlh1 strain growth inhibition, stronger effect = higher value
Summary of the method: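 Here the genetically defined yeast mutant is grown with each compound, and the extent to which its growth falls below that of vehicle-exposed cells is reported.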

[13] = NCI Yeast Anticancer Drug Screen. Data for the sgs1 strain (AID 173);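 further: 0% = growth of vehicle-only control cultures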; conditions: S. cerevisiae sgs1 mutant, stronger effect = higher value
Summary of the method: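 Relative growth inhibition, referenced to vehicle, was determined in a yeast strain with a defined alteration affecting DNA damage repair or cell cycle control after compound exposure.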

[14] = NCI Yeast Anticancer Drug Screen. Data for the mlh1 rad18 strain (AID 175); conditions: S. cerevisiae mlh1 rad18 strain growth inhibition, stronger effect = higher value
Summary of the method: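 In this whole-cell yeast screen, a strain with altered DNA damage repair is challenged with compound, and its growth is measured against matched vehicle-treated controls.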

[15] = NCI Yeast Anticancer Drug Screen. Data for the rad18 strain (AID 177); conditions: S. cerevisiae rad18 mutant growth inhibition, stronger effect = higher value
Summary of the method: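 Screen uses a yeast strain with a defined lesion in DNA damage repair; compound effect is read as loss of growth compared to untreated vehicle cultures.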

[16] = at 5.0 µM (retest, dose inferred, filed as 0.5)
[17] = at 50.0 µM (retest, dose inferred, filed as 5.0)

Measured: growth inhibition

CN1CCN(c2ccc3nc(-c4ccc5nc(-c6ccc(O)cc6)[nH]c5c4)[nH]c3c2)CC1
active: [1]; at 11.0 µM 98% | [1]; at 100.0 µM 98% | [2]; at 11.0 µM 98% | [2]; at 33.0 µM 98% | [2]; at 100.0 µM 97% | [3]; at 11.0 µM 83% | [3]; at 33.0 µM 97% | [3]; at 100.0 µM 97% | [4]; [16] 88% | [4]; at 11.0 µM 98% | [4]; at 33.0 µM 98% | [4]; [17] 99% | [4]; at 50.0 µM 99% | [4]; at 100.0 µM 98% | [5]; at 11.0 µM 97% | [5]; at 33.0 µM 97% | [5]; [17] 99% | [5]; at 50.0 µM 99% | [5]; at 100.0 µM 97% | [6]; at 11.0 µM 97% | [6]; at 33.0 µM 97% | [6]; at 100.0 µM 97% | [7]; [17] 99% | [7]; at 50.0 µM 99.2% | [8]; at 11.0 µM 97% | [8]; at 33.0 µM 98% | [8]; at 100.0 µM 98% | [9]; [17] 99% | [9]; at 50.0 µM 97.8% | [10]; [16] 84% | [10]; at 11.0 µM 97% | [10]; at 33.0 µM 98% | [10]; [17] 99% | [10]; at 50.0 µM 99.2% | [10]; at 100.0 µM 97% | [11]; at 11.0 µM 97% | [11]; at 33.0 µM 98% | [11]; at 100.0 µM 98% | [12]; at 11.0 µM 98% | [12]; at 33.0 µM 97% | [12]; at 100.0 µM 97% | [13]; at 11.0 µM 98% | [13]; at 33.0 µM 98% | [13]; at 100.0 µM 97% | [14]; [16] 71% | [14]; [17] 99% | [14]; at 50.0 µM 99.2% | [15]; at 11.0 µM 97% | [15]; at 33.0 µM 97% | [15]; at 100.0 µM 97%
inactive: [1]; at 1.2 µM 8% | [1]; at 3.7 µM -1% | [1]; at 33.0 µM 38% | [2]; at 1.2 µM 3% | [2]; at 3.7 µM 5% | [3]; at 1.2 µM -7% | [3]; at 3.7 µM -12% | [4]; at 1.2 µM 6% | [4]; at 3.7 µM 13% | [5]; at 1.2 µM -4% | [5]; at 3.7 µM -17% | [5]; [16] 63% | [6]; at 1.2 µM -16% | [6]; at 3.7 µM -16% | [7]; [16] 43% | [8]; at 1.2 µM 9% | [8]; at 3.7 µM 6% | [9]; [16] 45% | [10]; at 1.2 µM -10% | [10]; at 3.7 µM -1% | [11]; at 1.2 µM -17% | [11]; at 3.7 µM -27% | [12]; at 1.2 µM -10% | [12]; at 3.7 µM -15% | [13]; at 1.2 µM -5% | [13]; at 3.7 µM 2% | [15]; at 1.2 µM -12% | [15]; at 3.7 µM -29%
